# Pf Dd2 inh: blocks in vitro growth of P. falciparum Dd2. P. falciparum Dd2 growth, SYBR Green, 72 h. Potency, µM (doses to about 28.9 µM), most hits filed as inhibitors. actives 4.3% (n = 120,000). AID 1347417; active means well fitted inhibition curve with a large enough effect; further: nearly all actives have a fitted effect of over 65% in size
#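 Readout: SYBR Green fluorescence, 485 nm excitation, 535 nm emission, after ~16 h lysis at 37C. Before that, Dd2-infected red cells (2.5% hematocrit) grew 72 h with compound, 29 uM top final concentration.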
# Numbers stand for hits; – = inactive; ! = not confirmed by another sample; [ ] = another dose, or the depositor's remark. The full list was thinned out, with hits kept by preference.
SMILES,Pf Dd2 inh
O=C(COc1ccccc1)NC[C@H]1O[C@H](Cc2cc(-c3ccccc3)on2)CC[C@@H]1O,–
CCc1nc(-c2ccc(OC3CCN(Cc4cccc(F)c4)C3)cc2)no1 (configuration not stated),–[5.79 µM]
CCNC(=O)[C@@H]1C[C@H](NC(=O)CO)CN1CC(=O)NCc1cccs1,–
Cn1cc(CN2C[C@@H]3OCC(=O)N[C@@H]3C2)c2ccccc21,–
CCn1ncc(CN2CCCN(S(C)(=O)=O)C(c3ccccc3)CC(=O)NCC2)c1C (configuration not stated),–
CN1[C@@H](CCC(=O)N2CCOCC2)CNC(=O)[C@@H]2[C@H]1CCN2CC(C)(C)C,–
CCOc1ccc(-c2csc3ncnc(Nc4cccc(O)c4)c23)cc1,10µM
Cc1nc(N2CCC(NC(=O)c3cccnc3)CC2)cc(C(F)(F)F)n1,–
Cc1nccn1-c1ccc(CNC(=O)c2cn(-c3ccccc3)nn2)cc1,–
Cc1nc2cccnc2n1CC1CCCN(C(=O)Nc2ccccc2C(F)(F)F)C1 (configuration not stated),–
COc1cc(C(=O)Nc2sc3c(c2C(N)=O)CCC(C)C3)cc(OC)c1OC (configuration not stated),–
CN1CCOc2c(C(=O)NCCC(N)=O)cc(-c3ccccc3O)cc21,–
CS(=O)(=O)N1CCC(C2CCN(C3CCOCC3)C2)CC1 (configuration not stated),–
O=C(Nc1nc2n(n1)C(c1ccc(F)cc1)C=C(c1ccccc1)N2)c1ccco1 (configuration not stated),10µM
CN1C(=O)C(CC(=O)NCC2CCN(Cc3ccc(F)cc3)CC2)=C2CCCCC21 (configuration not stated),5.01µM
COc1ccc(-c2cc(N3CCN(C(=O)c4cccc(OC)c4)CC3)n[nH]2)cc1,–
CCOC(=O)c1ccc(N2C(=O)c3[nH]nc(-c4ccccc4)c3C2c2ccc(CC)cc2)cc1 (configuration not stated),10µM
CCOC(=O)c1c(NC(=O)c2ccc(F)cc2)sc2c1CCC(CC)C2 (configuration not stated),–
CN(Cc1ccccc1)C(=O)c1ccc(CSc2nc3cccnc3n2Cc2ccccc2)cc1,10µM
Cn1cc(C2c3nccn3CCCN2C(=O)c2cccn2C)cn1 (configuration not stated),–
Cc1cccc(-n2nc(-c3c(C)nc4scc(CC(=O)NC(C)C)n4c3=O)cc2C)c1C,–
COc1ccc2c(c1)C(C[C@H]1CN(C(=O)C3CCC3)CC[C@H]1CC(=O)O)=NCC2,–
O=S(=O)(c1ccccc1)N1CCC2(CC1)CC(OCC1CC1)CCO2 (configuration not stated),–
Cc1nc2ncnn2c(C)c1CCC(=O)N1CCN(c2ccc(F)cc2)CC1,–
COc1ccccc1NC(=O)Cn1c(=O)n(Cc2ccccc2)c(=O)c2c3c(sc21)CN(C(C)=O)CC3,–
SMILES,Pf Dd2 inh
CCN1C(=O)c2ccccc2S(=O)c2ccc(C(=O)NCc3ccccc3OC)cc21 (configuration not stated),–
CCOCCOC1CCN(C(=O)CCc2c[nH]c3ccccc23)CC1,–
O=C(CCC1N=C2c3ccccc3N=C(SCC(=O)Nc3ccccc3F)N2C1=O)NCc1cccs1 (configuration not stated),–
CNC(=O)c1cnn2c1CN([S+](C)(=O)[O-])CC2,–
COCc1nc(C2CCCN(C(=O)c3ccc(C)cc3)C2)no1 (configuration not stated),–
O=C(c1ccc2c(c1)OCO2)N1CCn2c(nn(-c3ccc(F)cc3F)c2=O)C1,–
O=C1[C@@H]2C[C@@H](CN2Cc2ncc[nH]2)Oc2ccccc2N1Cc1ccc(OC(F)(F)F)cc1,–
c1cnc(N2CCC3(CCCN3Cc3ccc(-c4ccn[nH]4)s3)CC2)nc1,–
COCCOC1CCOC2(CCN(C(=O)Cc3c[nH]c4ccccc34)CC2)C1 (configuration not stated),11.2µM
O=C(Nc1ccccc1)C1CCN(C(=O)c2ncn3c2COC(c2ccccc2)C3)CC1 (configuration not stated),–
COc1ccc(CCNC(=O)Cn2cccc2-c2nc(-c3ccc4c(c3)OCO4)no2)cc1OC,–
Cc1ccsc1-c1[nH]nc2ncc(-c3cccc(O)c3)nc12,–
CCOc1ccc2oc(=O)cc(CN3CCN(C(=O)c4cccc(Cl)c4)CC3)c2c1,–
COCc1nc(CCNS(=O)(=O)c2ccccc2C)no1,–
COc1ccccc1CN1Cc2[nH]cnc2C[C@H]1c1nc(-c2cccc(C)c2)no1,13µM
CC(C)(C)OC(=O)N1CCC(NC(=O)c2nc(-c3ccccc3)c3ccccn23)CC1,–
O=C(NCc1ccc(F)cc1)c1cc(C2CC2)nc2onc(C3CCCNC3)c12 (configuration not stated),8.9µM
CC(C)(C)c1cccc(CN2CCC3(CCNCC3)C2)c1O,10µM
Cc1cc2nc3n(c(=O)c2n1CC(=O)Nc1cccc(C(C)C)c1)CCCCC3,–
CCc1ccc2nc(N3CCN(C(=O)c4ccco4)CC3)sc2c1,–
O=C(c1cc2n(n1)CC(c1ccc(Cl)cc1)OC2)N1CCN(c2ccc(F)cc2)CC1 (configuration not stated),–
N#Cc1ccc(CN2CCC(c3nc4ccncc4[nH]3)C2)cc1 (configuration not stated),10µM!
O[C@H]1[C@H](NCc2cccc(C(F)(F)F)c2)[C@@H](c2ccc(N3CCOCC3)nc2)C[C@H]1O,–
Clc1ccc(-c2cnc3n[nH]c(-c4ccccc4)c3n2)cc1,–
Cc1cc(NC(=O)CCc2nc3cccnc3n2Cc2cccs2)ccc1Br,–[5.79 µM]
SMILES,Pf Dd2 inh
CCOc1ccccc1CNc1ccc2cc(S(=O)(=O)N3CCC(C)CC3)ccc2n1,–
Cc1ccc(NC(=O)c2c(NC(=O)C(F)(F)F)sc3c2CCCCC3)cc1,3.98µM
O=C1NC2(CCN(C(=O)c3ccc(F)cc3)CC2)COc2ccccc21,–
CC(C)=CCn1c(-c2cc(C)oc2C)cn2cc(C(=O)N3CCCC3C)nc2c1=O (configuration not stated),8.9µM
CCOc1ccccc1Nc1sc(C(=O)c2ccccc2)c(N)c1C(=O)Nc1ccccc1,–
O=C(Nc1cccc(Cl)c1)c1cnc2c(c1)N(Cc1ccccc1)CCC2,–
O=[S+]1([O-])NCC2(CCCN(Cc3cnccn3)C2)Oc2ncccc21 (configuration not stated),–
Cc1cccc(C(=O)N2C(C(=O)NCC(C)C)COC23CCN(C(=O)c2ccccc2Cl)CC3)c1 (configuration not stated),–
Cc1nc(N2CCC(C(=O)NCC3CCCCC3)CC2)cc(C(F)(F)F)n1,–
COc1cccc(C(=O)N2CCC3(CC2)CC(N(C2CC2)S(C)(=O)=O)CCO3)c1 (configuration not stated),–
COCCO[C@H]1C(=O)N(C2CCN(S(C)(=O)=O)CC2)[C@H]1c1ccncc1,–
COc1ccc(CCN(CC2CCN(C)CC2)C(=O)C(C)N2CCOCC2)cc1 (configuration not stated),–
O=C(CSc1nc2ccccc2n1Cc1ccccc1)NCc1ccccc1,–
CCOc1cccc(CC(=O)NCc2ccc3c(c2)CCN3C(C)=O)c1OCC,–
CCCN(CC1CCOC1)S(=O)(=O)c1cn(C)cn1 (configuration not stated),–[5.79 µM]
CC1(c2ccccc2)N(Cc2cccnc2)C(=O)OC12CCN(C(=O)C1CCC1)CC2 (configuration not stated),–
